Source: PubChem BioAssay (several laboratories)
A selection: hits, their analogues and other compounds. The true share with any hit is near 4.7%.
SUMO HTRF inh: inhibitors of human SUMOylation (UBC9); hit rate 0.36% among 290,000; inhibition, % at 35 µM; P63279; HTRF SUMOylation assay, SAE1/SAE2 + UBC9, in vitro; in the data active means inhibition above about 50%, passing the limit was not always enough
Efflux pump mplx: antifungal efflux pump inhibition, Nile Red retention; S. cerevisiae Candida pump triplex; inhibition, % at 10 µM; hit rate 0.44% among 330,000;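 active means plate passing quality check with inhibition over a set limit, or well fluorescence over plate mean plus 4 SD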;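 further: Nile Red retained in pooled yeast measured as flow cytometry median fluorescence; 0% = buffer negative control and 100% = Enniatin B positive control; higher means more Nile Red kept so more efflux inhibition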
PABP1 MLLE inh: inhibitors of microRNA-mediated deadenylation, human PABP1 MLLE binding; hit rate 0.36% among 360,000; AID 588489; inhibition, % at 20 µM; GST-MLLE / FITC-PAM2 fluorescence polarization; in the data active means inhibition above about 35%, passing the limit was not always enough;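 further: plate controls were DMSO wells with GST-MLLE for no effect and wells lacking GST-MLLE protein for full effect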
Target sequence (P11940 whole entry, looked up): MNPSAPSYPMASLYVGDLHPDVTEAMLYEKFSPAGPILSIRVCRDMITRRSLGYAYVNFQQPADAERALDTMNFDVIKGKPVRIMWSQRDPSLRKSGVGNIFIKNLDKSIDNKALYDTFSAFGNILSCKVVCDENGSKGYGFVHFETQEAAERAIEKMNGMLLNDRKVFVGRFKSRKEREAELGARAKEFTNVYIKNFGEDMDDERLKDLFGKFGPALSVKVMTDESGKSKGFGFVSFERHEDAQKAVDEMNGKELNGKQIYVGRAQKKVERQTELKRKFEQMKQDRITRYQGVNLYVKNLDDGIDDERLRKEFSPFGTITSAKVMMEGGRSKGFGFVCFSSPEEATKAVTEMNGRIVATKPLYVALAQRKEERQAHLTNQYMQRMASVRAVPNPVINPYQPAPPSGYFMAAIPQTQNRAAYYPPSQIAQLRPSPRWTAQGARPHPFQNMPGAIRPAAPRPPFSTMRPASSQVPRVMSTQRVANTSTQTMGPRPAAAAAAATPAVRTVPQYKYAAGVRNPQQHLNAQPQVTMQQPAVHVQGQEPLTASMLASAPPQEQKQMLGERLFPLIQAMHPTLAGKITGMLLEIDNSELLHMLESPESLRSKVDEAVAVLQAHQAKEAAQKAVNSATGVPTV
eIF4H inh: inhibitors of RNA binding by human eIF4H. Q15056. eIF4H fluorescence polarization binding assay. inhibition, % at 35 µM. hit rate 0.94% among 290,000;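 further: calls also rest on retests at 20 µM and on dose response follow-up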
ALR H2O2 inh: human ALR oxidase inhibition via reduced H2O2; P55789; purified ALR, DTT oxidation, H2O2 HRP-luminol luminescence; inhibition, % (no concentration beside the values); hit rate 3.8% among 290,000; AID 485317;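 active means mean replicate inhibition above about 79%, with every replicate also reaching it, limit read from the data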
PABP FP inh: blocks human PABP binding to poly(A) RNA; fluorescence polarization; hit rate 1% among 290,000; inhibition, % at 35 µM;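 further: calls also rest on retests at 20 µM and on dose response follow-up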
Active calls of the source: *; . = no result given. Unless noted, how the calls were made is not given here.

SMILES | SUMO HTRF inh | Efflux pump mplx | PABP1 MLLE inh | eIF4H inh | ALR H2O2 inh | PABP FP inh
O=[N+]([O-])c1cc(Cl)cc(/C=N/NC(=S)Nc2ccc(S(=O)(=O)N3CCOCC3)cc2)c1O | 95* | 0 | 11 | 46 | 9 | 46
O=C(NCc1cccc(C(F)(F)F)c1)c1csc([C@@H]2O[C@H](CO)[C@H](O)[C@H](O)[C@H]2O)n1 | . | . | -4 | . | . | .
Nc1cc(N)c(OCC(F)(F)F)cc1OCC(F)(F)F | 49 | 0 | 18 | 106* | 3 | 90*
CC1CCCC(C)N1C(=O)COC(=O)CSc1ccc([N+](=O)[O-])cc1 (configuration not stated) | . | . | 21 | . | . | .
CCc1ccc([C@@H]2CC=C(C(=O)O)[C@H](c3cccc(Cl)c3)N2S(=O)(=O)c2ccc(C)cc2)cc1 | . | 0 | -8 | . | 6 | .
Cc1ccc2ncccc2c1NC(=S)NC(=O)c1ccccc1 | 16 | 0 | 42* | 3 | -12 | 60
Cc1ccc(Nc2c(-c3ccco3)nc3ccccn23)cc1 | 4 | 0 | 1 | 41 | 99* | -10
CCN=c1scc(C)n1/N=C/c1cc(Br)c(O)c(Br)c1 | 12 | 0 | -23 | -2 | 70 | -9
COc1ccc(NC(=O)CSc2c3c(nc4cc(Cl)ccc24)CCCC3)cc1OC | -8 | 0 | 19 | -3 | 99* | 5
Cn1cccc1C(=O)NNC(=O)COc1ccccc1Cl | . | 0 | 5 | . | 5 | .
CCCc1nc2c(=O)n(C)c(=O)[nH]c2n1C | 19 | 0 | 4 | 53* | -15 | 59*
O=C(Cc1ccccc1)NCCSCc1ccco1 | 2 | 0 | 31 | -4 | 7 | -6
COC(=O)Cc1[nH]n(-c2nc3ccccc3s2)c(=O)c1C(C)=Nc1ccc(Cl)cc1 | 23 | 0 | -2 | 2 | 60 | 11
COc1ccc(Cc2c(C(C)(C)C)nc3c(C)cc(Br)cn23)c(C)c1 | . | . | 47* | . | . | .
OC(COCc1ccccc1)CN1CCN(c2ccccc2)CC1 (configuration not stated) | 2 | 0 | 10 | -4 | 82* | 9
CCCn1nnc(NC(=S)NC(=O)/C=C/c2ccco2)n1 | 35 | 0 | 21 | 80* | . | 26*
CN(CC(=O)NCc1ccco1)S(=O)(=O)c1ccc2c(c1)n(C)c(=O)c(=O)n2C | 1 | 0 | 0 | 3 | 92* | -2
CCOc1ccc(C(c2nnnn2C(C)(C)C)N2CCN(C(=O)c3ccco3)CC2)cc1 (configuration not stated) | -14 | 0 | 15 | -6 | -6 | -1
CC(Oc1ccccc1Cl)C(=O)Nc1ccc(S(=O)(=O)N2CCN(C)CC2)cc1 (configuration not stated) | . | . | 40* | . | . | .
Oc1ccc(CN2CCN(c3ccccc3)CC2)c2cccnc12 | 1 | 0 | 20 | 1 | 3 | 1
COc1ccc(/C=C2\Sc3ccc(C(=O)N4CCCC4)cc3N(C)C2=O)cc1OC | . | 0 | 38* | . | -6 | .
Nc1n[nH]c(N)c1N=Nc1ccc(Cl)cc1Cl | -2 | 0 | -15 | 0 | 8 | -8
Cc1cc(Cl)ccc1C(=O)C1CCCN(C(=O)c2cccc(N3CCCC3=O)c2)C1 (configuration not stated) | 2 | 0 | 3 | -2 | 1 | 10
COC(=O)[C@@]1(Cc2ccc(OC)cc2)[C@H]2c3cc(C(=O)N4CCCC4)n(CCSCCO)c3C[C@H]2CN1C(=O)c1ccccc1 | 14 | 0 | . | -17 | . | -4
CC(=O)NCCNc1nc2cc(-c3ccsc3)sc2c(=O)n1C | . | . | 4 | . | . | .
SMILES | SUMO HTRF inh | Efflux pump mplx | PABP1 MLLE inh | eIF4H inh | ALR H2O2 inh | PABP FP inh
CC1(C)CC(=O)C=C(c2cccc(Cl)c2O)C1 | . | 0 | 1 | . | 96* | .
O=C(Nc1nc(-c2ccccn2)cs1)c1ncc(Cl)c(Cl)c1Cl | -19 | 0 | -16 | 20 | 12 | -11
COc1ccc(NCc2nnc(SCC(=O)c3ccc(OC)cc3)o2)cc1 | 9 | 0 | 13 | -4 | 98* | 5
N#C/C(=N\Nc1ccc(Cl)cc1)C(N)=S | 11 | 0 | 32 | 0 | 94* | 10
O=[N+]([O-])c1c(Nc2cccc(O)c2)cc(Cl)c2nonc12 | 42 | 0 | 33 | -5 | . | 2
O=C1C=C(c2ccc(Oc3ccccc3)cc2)C[C@@H](c2ccc3c(c2)OCO3)C1 | . | 0 | -3 | . | -25 | .
CC1(c2ccccc2)NC(=O)N(CC(=O)Nc2ccc(S(=O)(=O)NC3=NCCCCC3)cc2)C1=O (configuration not stated) | . | . | -13 | . | . | .
CCc1ccc(-c2nc(CS(=O)CC(=O)NCCN3CCCCCC3)c(C)o2)cc1 (configuration not stated) | 2 | 0 | -8 | 2 | 100* | 2
COc1ccc(N2CCN(C(c3cccs3)C(C)NC(=O)C(=O)N3CCCC3)CC2)cc1 (configuration not stated) | 9 | 0 | 19 | 4 | 98* | 0
CC(C(=O)NCC(=O)Nc1ccc(F)c(F)c1F)N1CCN(c2ccc(O)cc2)CC1 (configuration not stated) | . | 0 | 17 | . | 99* | .
COc1ccc(NCc2ccc(OC)c(Cn3ccnc3)c2)c(OC)c1 | 10 | 0 | -7 | -9 | 99* | -2
COc1ccc2c(CC(=O)NNC(=O)c3ccc(O)cc3)coc2c1 | . | 0 | -1 | . | 30 | .
Cc1ccc(NCC(O)C(O)C(O)CO)cc1C (configuration not stated) | 6 | 0 | 10 | -6 | 49 | -10
O=C(N/N=C/c1ccco1)c1cccc(N2Cc3ccccc3C2)c1 | 27 | 0 | -2 | 91* | -7 | 53*
CC1(C(=O)NS(=O)(=O)c2ccc(Cl)cc2)CCN1C(=O)c1ccccc1CCc1ccccc1 (configuration not stated) | . | . | 10 | . | . | .
COc1ccc(CN2C[C@]3(CO)O[C@@H](CO)C[C@@H]3S2(=O)=O)cc1 | . | 0 | -4 | . | . | .
O=C(CSc1nnc(-c2ccccc2F)n1C1CC1)N1CCCC1 | . | . | 12 | . | . | .
COc1ccc(C(=O)/C=C/c2ccc(N3CCCCC3)c([N+](=O)[O-])c2)c(OC)c1 | -10 | 0 | 3 | -2 | 12 | -4
COc1ccc(N2CCN(C(=O)NC3CCCCC3)CC2)cc1 | 15 | 1 | -2 | -7 | 81* | 0
COc1cc(/C=N/NC(=O)Cn2nnc3ccccc32)ccc1O | -2 | 0 | 8 | 2 | 92* | -1
CCOc1ccc(/C=C/C(=O)c2ccccc2)cc1OC | 4 | 0 | 0 | 0 | 7 | 4
Cc1cc(=O)c2cc3nc(-c4cccnc4)oc3c(Br)c2o1 | 20 | 0 | . | 97* | -1 | 78*
Cc1cc(C(=O)O)c(C)n1-c1ccccc1 | -1 | 0 | -8 | -7 | 23 | 8
COc1ccc(S(=O)(=O)N2CCOCC2)cc1NC(=O)CN1CCN(C)CC1 | . | 0 | 13 | . | 1 | .
Cc1cccc(CS(=O)(=O)c2ncc(Cl)c(C(=O)Nc3c(C)cccc3C)n2)c1 | 16 | 0 | 12 | -8 | 98* | -1
COc1ccc(N2CCN(C(=O)CCC(=O)N3CC(C)Oc4ccccc43)CC2)cc1 (configuration not stated) | 9 | 0 | -4 | -7 | 78* | -3
